ERAP1 inh = inhibitors of human ERAP1 aminopeptidase; recombinant ERAP1, Leu-AMC fluorescence, 60 min; inhibition, % at 10.7 µM; actives 0.15% (n = 340,000); AID 652197;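 active = mean replicate inhibition of at least 30%, or all replicates individually reaching that 30% level; inactive = mean below 30% and not every replicate reaching it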;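 also: 0% = neutral control wells and 100% = L-leucinethiol positive control wells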
PGC1a acetyl inh = modulators of PGC1a acetylation; inhibition, % at 15.6 µM; actives 0.17% (n = 350,000); U2OS PGC1a acetylation, AlphaScreen anti-acetyl-lysine; with virally co-expressed GCN5 acetyltransferase;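 active = every replicate shows inhibition of at least 40%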;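 also: 0% = neutral control wells and 100% = positive control wells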
RAD52 inh = blocks human RAD52 DNA annealing. P43351. recombinant RAD52 DNA annealing, FRET fluorescence. inhibition, % at 18.7 µM. actives 0.46% (n = 360,000). AID 651710;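 active = every replicate showing at least 50% inhibition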
INS-1E GSIS act = GLuc luminescence reporter in INS-1E cells, primary screen for activators of glucose-dependent secretion of insulin; activation, % at 16.6 µM; INS-1E GLuc reporter insulin secretion, 2-3 h; actives 0.61% (n = 370,000);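 active = lowest replicate activation of at least 40%, so every replicate reaches that level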;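 also: 0% = median of neutral control wells and 100% = median of IBMX positive control wells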
AF4-AF9 inh = inhibitors of human MLL-AF4/AF9 interaction. inhibition, % at 10 µM. actives 0.47% (n = 350,000). P42568. AlphaScreen, biotin-AF4 peptide binding to FLAG-AF9;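 active = every replicate reaching a set inhibition limit, whatever the replicate mean, cut at about 25% in these data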;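 also: 0% = plate neutral control median and 100% = total signal loss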
RAD54 inh = inhibitors of human RAD54 branch migration; AID 602329; actives 0.14% (n = 360,000); Q92698; inhibition, % at 10.4 µM; RAD54 Holliday junction branch migration, FAM/BHQ fluorescence;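 active = mean normalized replicate activity at least 40 and at least half of replicates scoring 40 or more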;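 also: 0% = median of neutral control wells and 100% = median of positive control wells; inhibitors cause a drop in the FAM fluorescence signal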
An asterisk follows results filed as active; ? = inconclusive; . = no result shown. In the library only some 1.4% were active in any assay of this set; here they are far more common.

SMILES	ERAP1 inh	PGC1a acetyl inh	RAD52 inh	INS-1E GSIS act	AF4-AF9 inh	RAD54 inh
Cc1cc(C)nc(N2CCCC(C(=O)NCc3ccc4c(c3)OCO4)C2)n1 (stereo not drawn)	1	.	-19	3	-2	.
CCC(=O)N[C@@H]1CC[C@@H](CC(=O)NCc2cc(F)cc(F)c2)O[C@@H]1CO	-1	-3	-3	16	-2	-4
Cc1ccc(CNC(=O)c2cc3c(=O)n(C)c4ccccc4c3n2C)cc1	-2	6	-15	3	-2	8
CCn1ccc(C(=O)Nc2ccccc2SC)n1	-3	-8	-11	41*	-4	.
COC(=O)C1=C(C)N(Cc2ccco2)C(=O)/C1=C\c1ccc(N(C)C)cc1	.	-7	.	57*	.	-2
O=C(N/N=C/c1ccc(F)cc1)c1cc(-c2ccco2)nc2ccccc12	.	0	.	.	.	2
Cn1nnnc1Sc1ncnc2scc(-c3cccc(Br)c3)c12	1	18	-17	36	0	-1
COc1ccc2c3c(n(C)c2c1)[C@H](CO)N(Cc1ccc2c(c1)OCO2)CC31CCN(C(=O)c2ccc3c(c2)OCO3)CC1	.	-26	.	-1	-3	.
COCCCNC(=S)Nc1ccc2nc(N3CCOCC3)cc(C)c2c1	-4	3	-7	-5	4	6
O=c1cc(CN2CCCCCC2)nc2sccn12	-1	.	-2	7	-3	.
Cc1cc(NC(=O)C2CC(=O)N(c3cccc(C)c3C)C2)no1 (stereo not drawn)	0	-19	-3	24	44*	-1
CCCC(=O)OCCNc1cc(Sc2nccn2C)c2nonc2c1[N+](=O)[O-]	.	.	.	162*	.	.
CC1CN(S(=O)(=O)c2ccc(C(=O)O)cc2)CC(C)O1 (stereo not drawn)	.	3	-7	9	-8	.
NC(CO)c1csc(Nc2ccc(C(F)(F)F)cn2)n1 (stereo not drawn)	2	.	-15	0	2	3
COc1ccccc1C(=O)N/N=C(\C)CC(=O)Nc1ccc2c(c1)OCCO2	-2	.	-13	41*	-3	-4
c1ccc2c(N3CCCCC3)nc(N3CCCC3)nc2c1	.	-16	.	52*	.	5
COc1ccc(N2CCN(C(=O)CCCC(=O)c3ccccc3)CC2)cc1	.	3	-12	-14	9	-2
Cc1cc(=O)[nH]c(N/N=C/c2ccccc2Cl)n1	3	4	-24	3	-1	-2
CN(C)CC#Cc1ccc([C@H]2[C@H](CO)N3CCCCN(CC4CCOCC4)C[C@@H]23)cc1	0	5	54*	0	12	-24
C[C@H](CO)N1C[C@H](C)[C@@H](CN(C)C(=O)Cc2ccccn2)Oc2cc(C#C[C@@H](C)O)ccc2S1(=O)=O	0	3	-3	41*	-4	5
C[C@@H]1CCCCO[C@@H](CN(C)C(=O)Nc2ccc3c(c2)OCO3)[C@H](C)CN([C@H](C)CO)C(=O)c2cc(NC(=O)c3ccncc3)ccc2O1	-1	4	4	-11	-3	-7
NC(N)=NN=C1c2ccccc2-c2ccccc21	-1	0	43	-26	13	82*
CCC(=O)Nc1ccc2c(c1)C(=O)N(C)C[C@@H](OC)[C@@H](C)CN(C(=O)c1ccccn1)[C@H](C)CO2	4	-1	-30	7	?	-1
CO[C@@H]1CN(C)C(=O)c2cc(NS(C)(=O)=O)ccc2OC[C@H](C)N(Cc2cccnc2)C[C@H]1C	.	8	.	1	.	.
COc1ccc2c3c(n(C)c2c1)[C@H](CO)NCC31CN(Cc2ccccc2Cl)C1	2	-33	15	16	43*	.
COc1ccc2c3c(n(C)c2c1)[C@H](CO)N(Cc1ccc(Cl)cc1)CC31CN(CC2CC2)C1	.	-9	.	-15	-1	.
O=C(NNC1CCN(Cc2ccccc2)CC1)c1ccccc1	-2	6	-6	44*	0	-19
Cc1cc(-c2ccc(Br)cc2)n2nc(C)cc2n1	0	1	-3	43*	-1	6
